Source: PubChem BioAssay
Only some compounds are listed: those with a hit (about 3.4% of all), similar ones and a draw of the others.
FBW7 activator = human FBW7 E3 ligase activation, primary screen | Q969H0 | AlphaScreen FBW7–phospho-cyclin E peptide binding, activator screen | normalized activity (activation), % at 26.1 µM | 650,000 tested, 0.13% active | AID 1259310; in the data active = normalized activity above about 1.9%;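 also: purified mutant Fbw7 with reduced substrate affinity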
GPR151 activ = human GPR151 activation; PathHunter beta-arrestin GPR151 cells, luminescence; activation, % at 11.2 µM; 650,000 tested, 1% active; Q8TDV0; in the data active = activation above about 4.9%;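 also: 0% = median of compound wells and 100% = cells with positive control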
TEAD-YAP block = TEAD-YAP interaction inhibition; 640,000 tested, 1.4% active; AID 1259422; inhibition, % at 9.12 µM; HEK-TIYL cells, TEAD-Gal4/YAP UAS-luciferase luminescence; in the data active = inhibition above about 32%;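 also: 0% = median of test compound wells and 100% = reference inhibitor wells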
MITF inh = blocks human microphthalmia-associated transcription factor; O75030; 650,000 tested, 0.91% active; AlphaScreen MITF homodimerization, bead proximity signal; inhibition, % at 2.6 µM; in the data active = inhibition above about 50%;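 also: 0% = vehicle wells with protein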
Target sequence (O75030 whole entry, looked up): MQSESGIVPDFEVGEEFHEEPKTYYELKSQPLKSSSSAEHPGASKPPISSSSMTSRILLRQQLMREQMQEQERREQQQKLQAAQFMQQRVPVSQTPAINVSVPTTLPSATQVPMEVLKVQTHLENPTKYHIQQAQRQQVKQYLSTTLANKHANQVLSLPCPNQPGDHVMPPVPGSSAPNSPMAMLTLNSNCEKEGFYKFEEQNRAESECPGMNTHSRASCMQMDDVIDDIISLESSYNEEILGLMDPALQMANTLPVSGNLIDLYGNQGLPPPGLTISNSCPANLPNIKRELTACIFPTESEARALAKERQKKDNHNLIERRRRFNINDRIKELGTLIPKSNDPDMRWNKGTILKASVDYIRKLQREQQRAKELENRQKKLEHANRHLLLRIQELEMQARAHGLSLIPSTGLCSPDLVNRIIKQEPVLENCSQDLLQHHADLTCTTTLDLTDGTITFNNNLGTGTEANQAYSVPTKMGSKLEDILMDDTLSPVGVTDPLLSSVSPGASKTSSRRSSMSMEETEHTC
GPR151 conf act = confirmation of human GPR151 activators; 6,700 tested, under 10 active; GPR151 PathHunter beta-arrestin cells, luminescence, 90 min; % of EA-reagent control over plate median; AID 1508609; shares compounds with GPR151 activ; activation, % at 11.2 µM;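 active = mean percent activation across replicates above the confirmation screen cutoff of 4.91%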
GPR119 ag = counter-screen for GPR151 activators: effect on human GPR119; 6,700 tested, 0.3% active; GPR119 PathHunter beta-arrestin cells, luminescence, 90 min; 0 = compound-well median, 100 = enzyme-acceptor control; AID 1508611; activation, % at 11.2 µM; shares compounds with GPR151 activ;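 active = mean percent activation in the counterscreen above 29.09%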;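 also: counterscreen on off-target GPR119 to flag nonselective hits from the GPR151 activator screen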
Starred values were filed as active, the others as inactive; . = no result given.

SMILES	FBW7 activator	GPR151 activ	TEAD-YAP block	MITF inh	GPR151 conf act	GPR119 ag
COc1ccc(/C=C(\C#N)C(=O)Nc2ccccn2)cc1	0	5.1*	2	4	1	6
O=C(CCOc1ccccc1)Nc1ccnn1C1CCN(C(=O)CCc2ccccc2)CC1	0	5.7*	-6	1	0	5
COC(=O)C1=CN(Cc2ccc(OC)c(OC)c2)C=C(C(=O)OC)C1c1ccc(OCc2ccccc2)c(OC)c1	0	1	-19	-14	.	.
O=C1/C(=C/c2cccnc2)CC/C1=C\c1cccnc1	0	6.5*	16	1	1	4
O=C(Nc1cc(C(F)(F)F)ccc1Cl)c1nn2c(c1Cl)NC(c1cccs1)CC2C(F)(F)F (centres undefined)	1	1	-10	3	.	.
COc1cccc(/C=N/NC(=O)c2nnn(-c3nonc3N)c2-c2ccccc2)c1O	0	-1	15	18	.	.
COc1cc(NC(=O)c2ccc(-c3ccc(C(N)=O)cc3)s2)cc(OC)c1OC	0	0	10	2	.	.
CCCOc1ccc(/C=C2\C(=O)NC(=O)N(c3ccc([N+](=O)[O-])cc3)C2=O)cc1OCC	0	4	4	-5	.	.
N#C/C(=C/c1cn(CC(=O)O)c2ccccc12)C(=O)Nc1ccc(Cl)cc1	0	8.5*	11	3	-1	-5
COc1cccc(/C=N/NC(=O)C(C)Nc2ccc(C)cc2)c1O (centres undefined)	0	12*	17	9	1	1
Cc1ccc(-c2cc(C(F)(F)F)n3nc(C(=O)NN4CCOCC4)cc3n2)cc1C	0	5.3*	3	13	0	9
Cc1nnc(CN(C)Cc2cn[nH]c2-c2ccc(C)c(C)c2)o1	0	6.7*	-18	10	0	6
Cc1ccc(S(=O)(=O)NC2(C(F)(F)F)NC(=O)N(c3ccc(Cl)cc3)C2=O)cc1 (centres undefined)	0	0	-5	-1	.	.
Cc1sc2ncnc(NCc3ccncc3)c2c1C	0	1	0	2	.	.
O=C(c1ccco1)N1CCN(C(=O)c2ccco2)CC1	0	0	-4	-2	.	.
Cc1ccc(C2CC(=O)C=C(O)C2)cc1 (centres undefined)	0	-1	-1	-3	.	.
Nc1cc2c(cc1[N+](=O)[O-])OCCO2	0	0	-3	-12	.	.
O=[N+]([O-])c1cnc(NCCCn2ccnc2)c([N+](=O)[O-])c1	0	2	8	-4	.	.
O=C(Nc1ccc(Br)cc1F)NC1CCCCC1	0	6.6*	-45	-4	1	0
CC(C)c1ccc2nc(SCC(=O)N3CC(=O)Nc4ccccc43)c(C#N)cc2c1	0	0	8	19	.	.
Cc1nc2c(C(=O)NC3CCCCC3)cnn2c(C)c1Cc1ccc(F)cc1	0	5.0*	-10	-2	0	-9
CS(=O)(=O)C1=C(O)C(=O)N(c2ccc(S(N)(=O)=O)cc2)C1c1ccccc1 (centres undefined)	0	0	-1	13	.	.
O=c1[nH]c(=O)c2sc3nc(-c4ccncc4)cc(C(F)(F)F)c3c2[nH]1	0	6.3*	2	2	1	2
Cc1cc(NS(=O)(=O)c2ccc(NC(=O)CCCOc3ccccc3)cc2)no1	0	0	2	7	.	.
Cc1ccc(OCC(=O)Nc2ccc(-c3nc4cc(C(C)C)ccc4o3)cc2)c(C)c1	0	-1	-5	-21	.	.
SMILES	FBW7 activator	GPR151 activ	TEAD-YAP block	MITF inh	GPR151 conf act	GPR119 ag
Cc1cccc(C2=N/C(=C\c3ccc(I)o3)C(=O)O2)c1	0	5.3*	8	-10	0	-1
CCOC(=O)c1ccc(Nc2ccc3nonc3c2[N+](=O)[O-])cc1	0	1	7	4	.	.
O=C(/C=C/c1ccccc1)N1CCN(C2=NN=C(c3ccccc3)CS2)CC1	0	6.2*	-21	1	-1	-5
Cc1cc(NCCCN2CCCC2=O)nc(N2CCC(N3CCOCC3)CC2)n1	0	1	-11	0	.	.
CCOC(=O)C(C(=O)Nc1ccccc1OC)C1CCCCC1 (centres undefined)	0	5.1*	3	4	0	-4
COCCCNc1ncnc2sc(C)cc12	0	2	17	-1	.	.
CCCCOc1ccc(C(=O)Nc2ccc3nc(SCC(=O)NCCOc4ccccc4)sc3c2)cc1	0	0	6	4	.	.
CSc1ccccc1C(=O)Nc1ccccc1Cl	0	8.2*	10	6	-1	5
COc1cc(Cl)c(S(=O)(=O)N2CCN(Cc3ccccc3)CC2)cc1Cl	0	6.5*	5	11	0	-17
COc1ccc(NC(=O)Cc2nc3ccccc3[nH]2)cc1	0	18*	38*	3	1	10
CCCCCCSc1nc2sc3c(c2c(=O)n1-c1ccc(OC)cc1)CC(C)(C)OC3	0	9.7*	3	-6	1	16
COc1ccc(N2C(=O)CC(N3CCN(C(c4ccccc4)c4ccc(Cl)cc4)CC3)C2=O)cc1 (centres undefined)	0	1	3	3	.	.
O=C(COc1ccc(Cl)cc1Cl)N/N=C\c1ccc([N+](=O)[O-])s1	0	5.7*	10	7	-1	-12
CCOC(=O)N1CCN(S(=O)(=O)c2ccc(C(=O)Nc3ccc4nc(C)sc4c3)cc2)CC1	0	0	27	10	.	.
COCc1c(C(=O)N/N=C\c2ccccc2OC)nnn1-c1nonc1N	0	5.1*	1	12	-1	-6
COc1cccc(C(C)NC(=O)c2cccc(OC)c2OC)c1 (centres undefined)	0	-1	8	1	.	.
O=C(CSc1nnc(-c2ccco2)o1)c1ccc2c(c1)OCCO2	0	12*	10	12	0	-5
COc1cc([N+](=O)[O-])cc(/C=C2/C(=O)NC(=O)N(c3cccc(C)c3)C2=O)c1O	0	5.3*	4	2	1	7
C/C=C/c1ccc(OCCCCNCCN(C)C)c(OC)c1	0	0	0	-34	.	.
CCN1CCN(C(=S)Nc2cccc(Cl)c2)CC1	0	5.8*	6	23	0	-4
O=[N+]([O-])c1ccc(Nc2nc(-c3ccccc3)cs2)cc1	1	6.1*	-36	23	1	15
Cc1ccc(CNS(=O)(=O)c2ccc(F)c(C(=O)Nc3cc(Cl)ccc3Cl)c2)cc1	0	0	2	-5	.	.
CCOC(=O)c1[nH]c(C)c(C(=O)Nc2ccc(OC)cc2)c1C	0	-1	-4	-1	.	.
COc1ccc(S(=O)(=O)Nc2ccc(F)c(F)c2)cc1C	0	14*	3	8	1	2
NC(=O)NC(CC(=O)O)c1ccc(Cl)cc1 (centres undefined)	0	7.7*	9	-6	0	-4
